Experimental findings from PubChem BioAssay are described below.

In test [1] the test system is transactivating tegument protein VP16 (Human herpesvirus 1). Kind of test: compounds suppressing VP16-driven luciferase signal – cell-based, luminescence, single concentration, counter-screen for SRC2 inhibitor project (AID 652007). The note with it: cell-based VP16 transactivation luciferase reporter, at 8.9 µM, hits give high values. Background: The purpose of a counterscreen is to sort out artefacts and off-target activity.

Test [2] deals with Nuclear receptor coactivator 2 (Homo sapiens) (UniProt Q15596). Kind of test: inhibition of GAL4-SRC2 driven luciferase expression – cell-based, luminescence, HEK293, triplicate, confirmation (AID 652008;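 active = mean inhibition above 46.5%, the solvent-only control mean plus 3 SD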;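 note: 0% = DMSO-treated cells and 100% = Gossypol at 36 µM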). The note with it: HEK293 GAL4-SRC2 luciferase reporter, at 8.9 µM, hits give high values. (In general: Reporter assays use an easily measured gene product as a stand-in for the process of interest.)

Values without a mark were called inactive. Calls of active or inactive are those of the source. Cut-off read from the data, not from the text of the source, unless noted: active = inhibition above about 36%; inactive = the rest.

Broadly, the inhibition is the drop in the measured response relative to a control, in per cent.

Sequence of Nuclear receptor coactivator 2 (Homo sapiens) (Q15596 whole entry, looked up, the tested form may be a part): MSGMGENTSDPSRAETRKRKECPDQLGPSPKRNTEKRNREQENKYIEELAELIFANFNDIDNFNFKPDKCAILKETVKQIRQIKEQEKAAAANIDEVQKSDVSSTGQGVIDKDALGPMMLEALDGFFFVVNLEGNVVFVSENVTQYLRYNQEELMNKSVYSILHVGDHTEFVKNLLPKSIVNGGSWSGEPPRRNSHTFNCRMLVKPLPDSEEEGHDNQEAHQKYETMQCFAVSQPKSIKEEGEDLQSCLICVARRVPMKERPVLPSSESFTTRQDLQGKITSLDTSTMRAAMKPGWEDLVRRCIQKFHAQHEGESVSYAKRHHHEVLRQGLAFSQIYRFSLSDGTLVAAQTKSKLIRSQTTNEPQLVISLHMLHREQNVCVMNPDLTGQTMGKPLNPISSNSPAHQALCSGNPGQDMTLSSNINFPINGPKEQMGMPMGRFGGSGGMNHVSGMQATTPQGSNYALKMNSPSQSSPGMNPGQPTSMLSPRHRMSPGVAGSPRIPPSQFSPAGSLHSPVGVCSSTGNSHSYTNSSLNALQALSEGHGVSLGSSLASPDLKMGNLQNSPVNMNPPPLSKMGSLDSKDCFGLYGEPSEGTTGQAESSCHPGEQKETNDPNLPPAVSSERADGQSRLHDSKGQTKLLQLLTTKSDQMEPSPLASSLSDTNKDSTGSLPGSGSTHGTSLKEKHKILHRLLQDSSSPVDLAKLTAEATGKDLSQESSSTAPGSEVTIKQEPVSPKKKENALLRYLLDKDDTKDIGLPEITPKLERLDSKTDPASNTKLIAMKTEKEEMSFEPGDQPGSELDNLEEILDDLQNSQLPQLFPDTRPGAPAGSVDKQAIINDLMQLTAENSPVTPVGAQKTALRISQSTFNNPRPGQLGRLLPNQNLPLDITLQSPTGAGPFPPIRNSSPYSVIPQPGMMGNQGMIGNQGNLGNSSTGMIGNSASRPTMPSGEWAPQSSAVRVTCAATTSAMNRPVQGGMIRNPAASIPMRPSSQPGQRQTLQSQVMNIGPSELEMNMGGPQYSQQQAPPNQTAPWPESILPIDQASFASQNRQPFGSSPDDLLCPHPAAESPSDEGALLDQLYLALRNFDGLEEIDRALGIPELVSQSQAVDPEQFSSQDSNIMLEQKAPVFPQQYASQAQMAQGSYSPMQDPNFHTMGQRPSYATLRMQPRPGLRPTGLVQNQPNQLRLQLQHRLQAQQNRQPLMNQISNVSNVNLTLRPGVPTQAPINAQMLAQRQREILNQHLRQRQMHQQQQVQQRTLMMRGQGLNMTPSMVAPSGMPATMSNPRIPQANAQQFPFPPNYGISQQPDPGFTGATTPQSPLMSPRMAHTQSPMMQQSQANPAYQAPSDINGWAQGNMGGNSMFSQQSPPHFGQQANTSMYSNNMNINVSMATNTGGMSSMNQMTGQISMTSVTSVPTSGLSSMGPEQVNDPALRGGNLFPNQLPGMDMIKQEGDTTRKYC

Regarding `CCNC(=O)NC(=O)C(C)OC(=O)CCCSc1nc2ccccc2s1` (centres undefined), the inhibition was 14.4% in test [1] and 22.5% in test [2].
In the same order, the values of `O=c1[nH]sc2ccccc12` are 7.96% and 8.22%.
The matching figures for `COc1cccc(NC(=O)Nc2nnc(CC(=O)Nc3ccccc3)s2)c1`: -11% and 21.1%.
The matching figures for `CC(C)(C)n1nc(Cc2cccc3ccccc23)c2c(N)ncnc21`: 2.66% and 29.4%.
As for `COc1ccc(CN=C(Nc2ccccc2)SC2CC(=O)NC2=O)cc1` (centres undefined), the inhibition was -5.45% in test [1] and -13.2% in test [2].
The matching figures for `CCC(C)Nc1nc(C)nc2c1oc1ccccc12` (centres undefined): 2.3% and 3.55%.
As to `C[C@H]1CN([C@@H](C)CO)S(=O)(=O)c2ccc(Br)cc2O[C@H]1CN(C)Cc1ccccc1F`, the inhibition in test [1] is 22.8%; in test [2] it was 16.8%.
The matching figures for `O=C(Nc1nc2cc3c(cc2s1)OCCO3)c1ccco1`: 24.9% and 56.3% (active).
The matching figures for `Cc1cc(F)ccc1NC(=O)CCc1c(C)nn(-c2ccc(N3CCCCC3)nn2)c1C`: -53% and 3.56%.
Consider `CCN(CC)S(=O)(=O)c1ccc(C)c(NC(=S)NC2CCCCC2)c1`, for which the inhibition in test [1] is 8.38%; in test [2], -9.1%.
In the same order, the values of `COc1cccc(Nc2nc(NCCO)c3ccccc3n2)c1` are -14.1% and 31.5%.
In the same order, the values of `O=C(CN1C(=O)NC2(CCCCCC2)C1=O)Nc1ccc(Br)cc1Br` are -12.2% and 2.3%.
In the same order, the values of `O=C1NC(Cc2ccc(O)cc2)c2nc3cc(Cl)ccc3c(=O)n2-c2ncccc21` (centres undefined) are -1.01% and -15.2%.
Turning to `COc1ccc2c(c1)/C(=C\c1cccc(/C=C3/C(=O)Nc4ccc(OC)cc43)n1)C(=O)N2`, the figures for the inhibition in test [1] and in test [2] were 90.5% (active) and 76.2% (active), respectively.
In the same order, the values of `CCOc1ccc(C(=O)C(CN2CCOCC2)c2ccccc2)cc1` (centres undefined) are 14.2% and 42.6%.
In the same order, the values of `CCCCCC(=O)N1CC2(CC(c3cccc(NC(=O)COc4ccc(Cl)cc4)c3)=NO2)C[C@@H]1C(N)=O` (some centres undefined) are -7.91% and -5.91%.
With `CC(=O)Nc1cccc(-c2cc(NC(C)=O)c3ncc(-c4ccc(F)cc4)n3c2)c1`, the inhibition in test [1] was 12%; in test [2], 2.54%.
As to `Cc1ccc2c(c1)COc1c3ccc(C(=O)O)cc3nn1-2`, the inhibition in test [1] is -24.7%; in test [2] it was -1.87%.
`COc1ccc(CNCCNC(=O)c2cccs2)c(OC)c1OC`: the inhibition was 8.76% in test [1] and 9.01% in test [2].
The matching figures for `Brc1cccc(-c2cnc3n2CCCCC3)c1`: 12.6% and 29.2%.
In the same order, the values of `C=C1CCC2C(C)(C)CCC[C@]2(C)[C@H]1CC1=C(O)C(=O)C(CO)=CC1=O` (some centres undefined) are 93.6% (active) and 98.8% (active).
The matching figures for `c1ccc(-c2csc3ncnc(NCc4ccccn4)c23)cc1`: -7.12% and 4.33%.
Regarding `COC(=O)c1ccc(CN2CCc3ccc(NC(=O)c4ccncc4)cc3C2)cc1`, the inhibition in test [1] was -9.32%; in test [2] it was 26.8%.
On to `O=C(CCc1ccncc1)N1CCCC(Nc2ccc(F)c(F)c2)C1` (centres undefined), for which the results for the inhibition in test [1] and in test [2] were -3.61% and -7.87%, respectively.
The matching figures for `CC(C)N(C(=O)[C@H]1C[C@H](CC(=O)NCCc2ccccn2)C(=O)N2CCc3c([nH]c4cc(-c5ccco5)ccc34)[C@]12C)C(C)C`: -4.18% and -6.81%.
The matching figures for `O=S(=O)(O)Sc1ccccc1`: -0.6% and 4.75%.
The matching figures for `O=C(CN1CCN(CC(=O)Nc2ccccc2Cc2ccccc2)CC1)Nc1ccccc1Cl`: 11.3% and 4.85%.
Consider `COc1ccc(-c2csc3ncnc(NCCO)c23)cc1`, for which the inhibition in test [1] is 3.39%; in test [2], 47.1% (active).
Regarding `Cc1cc(C)cc(C(=O)NC(=S)Nc2ccc(-c3cc4ccccc4oc3=O)cc2)c1`, the values for the inhibition in test [1] and in test [2] were -8.51% and 46.7% (active), respectively.
In the same order, the values of `CCOc1ccc(NC(=S)NC(=O)/C=C/c2ccc(OC)cc2)c([N+](=O)[O-])c1` are -22.3% and -19.4%.
On to `COc1cc(OC)c2c(-c3cccc(-c4ccc(N(C)C)cc4)c3)cc(=O)oc2c1`, for which the inhibition in test [1] was -17.4%; in test [2], 27.6%.
The matching figures for `C=CCc1cccc2cc(C(=O)Nc3ccc(CC(=O)O)cc3)c(=O)oc12`: 12% and 25.6%.
For `CCn1c(Cl)c(C=O)s/c1=N\S(=O)(=O)c1ccccc1`, the inhibition in test [1] was 59.6% (active); in test [2] it was 16%.
In the same order, the values of `COc1cccc(C(NC(C)=O)c2nc(-c3cccc(C#N)c3)cs2)c1` (centres undefined) are -10.7% and -26.2%.
In the same order, the values of `Cc1cc(C(=O)NNS(=O)(=O)c2cc(C(=O)O)ccc2Cl)c(C)n1-c1ccccc1` are 2.27% and 45.4%.
In the same order, the values of `CN1CCC(=NNc2ncnc3sc4c(c23)CCCC4)CC1` are -9.72% and -19.6%.
`CCOc1ccc(NC(=O)CN(C)C(=O)c2cn(-c3ccccc3)nc2-c2cccs2)cc1OCC`: the inhibition is -4.29% in test [1] and 16% in test [2].
In the same order, the values of `Cc1c(CCC(=O)N[C@@H](C)C(=O)O)c(=O)oc2cc3oc4c(c3cc12)CCCC4` are 38.8% (active) and 60.1% (active).
For the compound `Oc1ccc(N=Nc2ccc3c(c2)OCCO3)c2ncccc12`, the results for the inhibition in test [1] and in test [2] were -13.1% and 13.6%, respectively.
In the same order, the values of `NNC(=O)c1[nH]c2ccc(Br)cc2c1-c1ccccc1` are -11.1% and -1.32%.
In the same order, the values of `Cn1nnnc1Sc1ncnc2scc(-c3cccc(C(F)(F)F)c3)c12` are 36.9% (active) and 52.3% (active).
The matching figures for `O=C1C2CCCN2C(=S)N1C1CCCCC1` (centres undefined): 1.86% and 3.89%.
With `Nc1nc(CCl)nc(Nc2ccccc2)n1`, the figures for the inhibition in test [1] and in test [2] were -25.1% and 8.83%, respectively.
In the same order, the values of `CCOc1ccc(NC(=S)C(C#N)=C2N(C)c3ccccc3N2C)cc1` are -4.65% and -15.8%.
For `CCNC(=O)C1(C)CCCN(Cc2csc(-c3ccccc3)n2)C1` (centres undefined), the results for the inhibition in test [1] and in test [2] were -30.6% and -4.83%, respectively.
The matching figures for `CS(=O)(=O)c1ccc(Cl)c(NC(=O)c2cccc(-n3cnnn3)c2)c1`: -11.3% and -13.4%.
In the same order, the values of `N/C(=N\OC(=O)c1ccc(Cl)cc1Cl)c1ccccn1` are -75.5% and -25.1%.
